Screens from PubChem.
D1 PAM = Potentiators of Human D1 Dopamine Receptor: qHTS; HEK293 TREx D1 cells, calcium flux, dopamine EC20 potentiation; 360,000 tested, 0.036% active; potentiation, % at 10 µM; D(1A) dopamine receptor (Homo sapiens), P21728; in the data active means potentiation above about 30%
Target sequence (P21728 whole entry, looked up): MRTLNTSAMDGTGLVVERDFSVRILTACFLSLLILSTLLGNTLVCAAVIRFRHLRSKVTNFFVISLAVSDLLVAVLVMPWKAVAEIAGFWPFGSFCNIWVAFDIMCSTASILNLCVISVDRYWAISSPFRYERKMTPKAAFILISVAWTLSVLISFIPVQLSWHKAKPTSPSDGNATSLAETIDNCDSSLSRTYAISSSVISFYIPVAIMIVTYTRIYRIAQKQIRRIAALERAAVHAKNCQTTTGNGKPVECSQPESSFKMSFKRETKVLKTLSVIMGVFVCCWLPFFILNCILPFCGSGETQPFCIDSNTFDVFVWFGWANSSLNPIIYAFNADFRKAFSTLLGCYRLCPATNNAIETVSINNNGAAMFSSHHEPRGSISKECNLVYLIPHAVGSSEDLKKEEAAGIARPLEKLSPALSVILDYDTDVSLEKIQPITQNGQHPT
D1 ag = Allosteric Agonists of the Human D1 Dopamine Receptor: qHTS. 360,000 tested, 1% active. activation, % at 2 µM. HEK293 T-REx D1 cells, calcium flux, agonist mode. D(1A) dopamine receptor (Homo sapiens), P21728
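Agonism was scored from calcium flux recorded over 180 s (1 read/s) after pintool compound addition, following a 10-cycle baseline. Cells were inducible force-coupled HEK293 TREx D1, plated overnight at 30 C and loaded with no-wash calcium dye.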
TRHR enhancer = qHTS for Small Molecule Agonists and Allosteric Enhancers of Human TRH Receptor: Primary Screen for Enhancers. Thyrotropin-releasing hormone receptor (Homo sapiens), P34981. TRHR cells, fluo-8 calcium fluorescence, EC20 TRH enhancement. enhancement, % at 2 µM. 360,000 tested, 0.66% active; in the data active means enhancement above about 30%
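Enhancer read-out: after compound pinning and an initial kinetic agonist-mode read, an EC20 of TRH (10 nM final) was injected and fluo-8 calcium signal (Ex 480/Em 530) followed at 1 s/cycle for 100 cycles in TRHR-expressing cells.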
TRHR agonist = qHTS for Small Molecule Agonists and Allosteric Enhancers of Human TRH Receptor: Primary Screen for Agonists | TRHR cells, calcium flux fluo-8, FDSS agonist mode | activation, % at 2 µM | 360,000 tested, 0.18% active | AID 493084, 2011
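Agonist-mode FDSS calcium read (Ex 480/Em 530, 1 s cycles) in 1536-well TRHR cells with fluo-8 dye, after 10-cycle baseline and 23 nL compound addition; TRH at EC20 (10 nM final) added afterwards for the enhancer phase.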
D1 antag = Antagonist of Human D 1 Dopamine Receptor: qHTS. D(1A) dopamine receptor (Homo sapiens), P21728. activity change, negative = inhibition, % at 10 µM. AID 504652, 2011. 360,000 tested, 3.2% active. HEK293 TREx D1 cells, calcium flux, dopamine EC80; stronger effect = lower value; in the data active means activity change below about -30%
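Tetracycline-induced HEK293 Trex D1 cells, force-coupled to calcium, dye-loaded; compounds added and read 180 s, then EC80 dopamine added and calcium flux tracked kinetically another 180 s.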
Numbers stand for hits; i = inactive; nt = not tested or not shown. In the library only some 4.7% were active in any assay of this set; here they are far more common. Unless noted, no stated cut-off is given here; in the data, active means activation above about 30%; inactive means the rest.

SMILES	D1 PAM	D1 ag	TRHR enhancer	TRHR agonist	D1 antag
CCOC(=O)Cc1csc(NC(=O)c2sc3nc4c(C)cc(C)cc4cc3c2N)n1	i	85.5	i	37.7	i
Cc1ccc(C(c2sc3nc(-c4ccco4)nn3c2O)N2CCOCC2)cc1 (stereo not given)	i	i	i	i	nt
COc1cc(OC)c(Nc2nc3ccc(C(=O)c4ccccc4)cc3n3c(C)nnc23)cc1Cl	i	i	i	i	i
CC(C)(C)SCCNC(=O)/C=C/c1ccc([N+](=O)[O-])cc1	i	i	i	i	-36
O=C(Nc1ccc(N2CCOCC2)cc1)c1ccc2nc(-c3ccco3)c(-c3ccco3)nc2c1	i	i	i	i	i
O=C(O)/C=C/c1cccnc1	i	i	i	i	-80
CC(=O)Nc1ccc2nc(SCCOc3ccccc3)sc2c1	i	i	i	i	i
Cc1nc2ccc(NC(=O)c3cncc(Br)c3)cc2s1	i	i	i	i	-36.1
Cc1ccc(-c2nc(CS(=O)(=O)CC(=O)N3CCN(C)CC3)c(C)o2)cc1	i	i	i	i	i
O=C(O)CCN1c2ccccc2Sc2ccccc21	i	i	i	i	i
Cc1cccc(CN2CCN(CC(=O)Nc3c(C)cccc3C)S2(=O)=O)c1	i	i	i	35.8	i
O=c1[nH]c2ccc(NCc3ccc(-c4ccccc4F)o3)cc2[nH]1	i	i	i	i	i
CCOc1ccccc1Cn1c(=O)sc2ccccc21	i	i	i	i	i
CCOC(=O)c1c(NC(=O)CN2C(=O)NC(C)(c3ccc(OC(F)F)cc3)C2=O)sc(C)c1C (stereo not given)	i	31	i	i	i
CCOc1ccc(/C=C/C(=O)OCC(=O)NCCc2ccc(OCC)c(OCC)c2)cc1OC	i	i	i	i	i
CC1=C(c2ccc(C)cc2)S(=O)(=O)N(CC(=O)O)C1=O	i	i	i	i	i
O=S(=O)(Nc1cccc2cccnc12)c1cccs1	i	i	i	i	i
Cc1cc(OCc2cc(C(=O)N(C)CCCN3CCOCC3)no2)cc(C)c1Cl	i	35.1	i	i	i
CCOc1ccc(CCNC(=O)c2cccc(NC3=NC4CS(=O)(=O)CC4S3)c2)cc1OCC (stereo not given)	i	i	i	i	i
CCCOc1ccc(C(=O)NNC(=S)NC(=O)c2ccco2)cc1	i	186	i	i	-33
CC1CCCCN1CCNC(=O)C1CCN(S(=O)(=O)c2cccc3cccnc23)CC1 (stereo not given)	i	i	31	i	i
COc1ccc(CCNc2ncnc3onc(C)c23)c(OC)c1	i	i	i	i	-45
COc1ccc(CNC(=O)Cc2c(C)c3cc4c(C)coc4c(C)c3oc2=O)cc1OC	i	i	i	i	i
Cc1ccc(-c2nnn3c2nc(NCCc2ccccc2)c2ccccc23)cc1	i	i	i	i	i
Cn1c(-c2c(N)n(-c3ccccc3)c3nc4ccccc4nc23)nc2ccccc21	i	51	i	i	i
SMILES	D1 PAM	D1 ag	TRHR enhancer	TRHR agonist	D1 antag
CCN(CC)CCCNC(=O)c1cc(-c2ccc(O)cc2)on1	i	i	i	i	-44
CC(=O)NC(c1ccco1)c1cc(Cl)c2ccc(N3CCCCC3)nc2c1O (stereo not given)	i	i	i	i	i
CC(=O)c1c(C)[nH]c(C(=O)COC(=O)c2nccnc2N)c1C	nt	i	i	i	i
O=C(CCCSc1ccccc1)Nc1cccc(CO)c1	nt	i	i	i	-34.2
COCCCNC(=O)c1ccc(Cn2c(=O)c3ccccc3n(CC(=O)Nc3c(C)cccc3C)c2=O)cc1	i	i	i	i	i
Cc1ccccc1OCC(=O)OCC(=O)Nc1cc(S(C)(=O)=O)ccc1Cl	i	i	37	i	i
CN(C)CCN1C(=O)C(O)=C(C(=O)c2cc3ccccc3o2)C1c1cccc(Br)c1 (stereo not given)	i	i	i	i	-38
CCN(CC)CCn1c(C)nc2ccccc21	i	i	i	i	i
COc1ccc(-n2c(C)cc(/C=C/c3nc(O)c([N+](=O)[O-])c(=O)[nH]3)c2C)cc1	i	i	i	i	-54.5
COc1cc2c(c(OC)c1)C(c1cccc(F)c1F)CC(=O)N2 (stereo not given)	i	i	i	i	i
O=C(O)CCc1ccc(-c2ccc(Br)cc2)n1-c1ccc(O)cc1	i	i	i	i	i
O=C(NCCCN1CCN(c2cccc(Cl)c2)CC1)c1ccc2nc(Cc3ccccc3)oc2c1	i	i	i	i	-32.6
O=C(Nc1cccc(F)c1)C1CCN(c2nnnn2-c2ccccc2)CC1	i	i	i	i	-30
Cn1c(=O)c2c(nc(CN3CCN(Cc4ccccc4)CC3)n2Cc2cccc(Cl)c2)n(C)c1=O	i	40	i	i	i
CCCOC(=O)CN1C(=O)c2ccc(C(=O)OCCC)cc2C1=O	i	i	i	i	i
N#CC1=C(N)OC2=C(CC/C2=C\c2ccccc2Cl)C1c1ccccc1Cl (stereo not given)	i	35	i	i	i
O=C1/C(=C/C=C/c2ccccc2)Oc2c1ccc(O)c2CN1CCN(CCO)CC1	i	i	i	i	i
NCCCCCc1cn([C@@H](CO)C(=O)NCCCCCCCCCCC(=O)N2CCNCC2)nn1	i	i	i	i	-31.6
CNCC[C@H](Oc1cccc2ccccc12)c1cccs1	i	61	i	i	i
Cc1ccc(NC(=O)CCCOc2ccccc2)cc1S(=O)(=O)N1CCOCC1	i	i	i	i	-53
C=CCOC(=O)/C(=C/c1ccco1)NC(=O)/C=C/c1ccccc1	i	i	i	i	i
COc1ccc(OCc2ccc(-c3nc(C#N)c(N4CCN(C)CC4)o3)o2)cc1	i	i	i	i	i
O=C(c1ccc(S(=O)(=O)Nc2ccccc2)cc1)N1CCCC(C(F)(F)F)C1 (stereo not given)	i	50.8	i	i	i
Cc1ccc(N2C(=O)C3C(C(=O)c4ccccc4)=NN(c4ccccc4)C3C2=O)cc1 (stereo not given)	i	117	i	i	i
COc1cc(C(=O)NCCOc2ccc(F)cc2)c(Br)c(OC)c1OC	i	i	i	i	-54.6
SMILES	D1 PAM	D1 ag	TRHR enhancer	TRHR agonist	D1 antag
Cc1ccc(N2CC(NC(=O)c3ccc4c(c3)OCO4)CC2=O)cc1 (stereo not given)	i	i	i	i	nt
COc1cc(OC)c(OC)cc1/C=C/c1nc2cc3ccccc3cc2c(=O)n1-c1ccccc1Br	i	78	i	i	i
CC(C)c1nnc(NC(=O)c2cccs2)s1	i	i	i	i	-53
CC1N=C2c3ccccc3N=C(SCC(=O)NCCc3ccc(Cl)cc3)N2C1=O (stereo not given)	i	i	i	i	i
O=C(Nc1ccccc1C(F)(F)F)NC1CCCCCCC1	i	i	i	i	-30.6
COC(=O)c1cc(CNC(=O)c2ccc(O)c(Cl)c2)ccc1OC	i	i	i	i	i
